Bioassay records (PubChem BioAssay)
This is a sample that favours compounds with a hit; in the whole collection about 2.3% have one here.
CHRM1 PAM – potentiates human M1 receptor response to acetylcholine; activation, % at 3 µM; CHO-K1 hM1, Fluo-8 calcium fluorescence, ACh EC20; 0% = ACh EC20, 100% = maximal ACh; 360,000 compounds, 0.088% hits; P11229; in the data active = activation above about 19%, passing the limit was not always enough
Target sequence (P11229 whole entry, looked up): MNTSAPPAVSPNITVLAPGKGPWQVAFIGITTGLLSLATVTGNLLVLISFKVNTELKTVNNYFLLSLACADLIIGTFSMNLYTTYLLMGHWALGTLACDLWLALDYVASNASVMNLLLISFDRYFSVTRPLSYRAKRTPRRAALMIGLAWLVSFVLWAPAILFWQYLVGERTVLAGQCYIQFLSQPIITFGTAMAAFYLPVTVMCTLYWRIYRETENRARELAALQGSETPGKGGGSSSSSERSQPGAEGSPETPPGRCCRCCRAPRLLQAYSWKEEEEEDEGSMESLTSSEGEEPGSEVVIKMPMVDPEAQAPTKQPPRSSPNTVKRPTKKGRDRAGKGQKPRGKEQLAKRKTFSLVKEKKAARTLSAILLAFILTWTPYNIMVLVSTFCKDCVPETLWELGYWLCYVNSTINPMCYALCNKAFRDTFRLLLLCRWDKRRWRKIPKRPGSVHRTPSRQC
M1 PAM parental – nonselective activator or artifact in parental CHO-K1 calcium assay | activation, % at 3 µM | ATP EC20, Fluo-8 calcium fluorescence; 0% at ATP EC20, 100% at ATP max | AID 602247 | 360,000 compounds, 0.02% hits;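 active = activation above the run cutoff, the mean activation of all test compounds plus 3 SD, cut at about 40% in these data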;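 note: peak over basal fluorescence ratio in a 140 s read after ATP addition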
CHRM1 antagonist – human CHRM1 antagonism; AID 588852; 360,000 compounds, 1.3% hits; inhibition, % at 3 µM; CHO-K1 hM1, Fluo-8 calcium fluorescence, ACh EC80 antagonist;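 active = percent inhibition above its own plate's cutoff, namely the mean of that plate's compound wells plus 3 SD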;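 note: peak over basal fluorescence ratio during 140 s after agonist addition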
M1 ag – activates human CHRM1 receptor; activation, % at 3 µM; P11229; CHO-K1 hM1, Fluo-8 calcium fluorescence, agonist mode; 0% DMSO, 100% acetylcholine EC100; 360,000 compounds, 0.33% hits;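 active = activation above the run's mean compound activation plus 3 SD, cut at about 16% in these data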;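 note: peak over basal fluorescence ratio within a 140 s kinetic read after compound addition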
CHO-K1 Ca antag – M1 antagonist counterscreen hit in parental CHO-K1 cells; ATP-induced calcium, Fluo-8 fluorescence; inhibition, % at 3 µM; 360,000 compounds, 0.6% hits; AID 602250;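 active = inhibition above a per-plate cutoff, the plate's mean sample inhibition plus 3 SD, cut at about 24% in these data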
CHO-K1 Ca ag – nonselective activator or artifact in parental CHO-K1 cells; Fluo-8 calcium fluorescence; scaled to maximal ATP response, vehicle zero; activation, % at 3 µM; 360,000 compounds, 0.48% hits; in the data active = activation above about 15%;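 note: untransfected CHO-K1 host cells lacking M1 receptor as counterscreen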
Large screens that a line does not name were inactive.

Cc1ccccc1NC(=O)CSc1nnc(C)c2ccccc12	none
O=C(CSc1nccc(=O)[nH]1)NC1CCCCCCC1	none
O=c1c2cc(N3CCOCC3)ccc2[nH]c(=S)n1CCCN1CCCCCC1	CHRM1 antagonist 22.9
CC(=O)N1CCCc2cc(S(=O)(=O)N3CCCC(C(=O)N4CCN(c5cc(C)ccc5C)CC4)C3)ccc21 (centres undefined)	CHRM1 antagonist 41
O=C(NCCN1CCNC1=O)c1ccc2sc([C@@H]3O[C@H](CO)[C@H](O)[C@H](O)[C@H]3O)nc2c1	none
COc1ccc(Br)cc1CSC(=N)N	none
Cc1ccccc1-n1nnnc1SCC(N)=O	none
CCCNC(=O)c1ccc2c(c1)nc(C)n2-c1cccc(Cl)c1	none
COc1ccccc1Nc1nc2c(C)cccc2cc1C#N	none
CC(=O)Nc1ccc(Nc2ccc3nonc3c2[N+](=O)[O-])cc1	none
CC(=O)N1CCc2cc(Br)cc(S(=O)(=O)N3CCCCCC3)c21	none
CC(=O)N1CCN(c2ccccc2NC(=O)c2ccc(C#N)cc2F)CC1	none
CCN(Cc1ccccc1)N=Nc1ccccc1	none
O=C(c1[nH]ncc1-c1cccc(Br)c1)C1CO1 (centres undefined)	none
CC(=O)c1cnc(Nc2cccc(Cl)c2Cl)s1	CHO-K1 Ca ag 17
CCS(=O)(=O)N1CCN(c2ncnc3sc(C)c(C)c23)CC1	none
O=C1CC(N2CCN(C3CC(=O)N(CCc4ccccc4)C3=O)CC2)C(=O)N1CCc1ccccc1 (centres undefined)	none
C=CC[C@]12CCc3sccc3C1N(c1ccc(C(=O)OCC)cc1)C2=O (some centres undefined)	none
CC(C)[C@H](NC(=O)N1CCn2c1nc1ccccc12)C(=O)N1CCCCC1	none
CCOC(=O)c1[nH]c(CN2CCN(c3ccc(OC)cc3)CC2)c(C(=O)OCC)c1C	M1 ag 16.0
O=C(Cn1ccc([N+](=O)[O-])n1)NCc1nc2ccccc2[nH]1	CHO-K1 Ca ag 17
CCN1CCN(C(=O)c2ccc(CS(=O)(=O)Cc3ccccc3C)o2)CC1	none
COc1ccc(-n2nnnc2CNC(=O)c2ccc3c(c2)OCO3)cc1	none
CC(=O)N1CCc2cc(S(=O)(=O)NC3CCCc4ccccc43)ccc21 (centres undefined)	CHO-K1 Ca antag 34
CCOC(=O)C1CCCN(C(=O)CCCn2nnnc2CN2CCOCC2)C1 (centres undefined)	M1 ag 49
O=C(COC(=O)CCC(=O)c1cccs1)NC1CC1	CHO-K1 Ca ag 16
O=C1NC[C@H](CCCCN2C[C@@H](Cc3ccccc3)N(CC3CCCCC3)C(=O)C2=O)N(CCC2CCCCC2)C1=O	CHO-K1 Ca ag 26 (no result: CHRM1 PAM, CHRM1 antagonist, M1 ag)
CC(NC(=O)c1ccccc1)c1nnc(SCC(=O)NC2CCCC2)n1C (centres undefined)	none
CCOC(=O)c1cc(-c2ccccc2)nc2nc(N(CC)CC)sc12	none
COc1ccc(-c2c[n+]3c(n2-c2ccccc2)SCC3)cc1OC	none
COc1ccc(OCCNC(=O)c2cccc(Oc3ccc(C(F)(F)F)cc3[N+](=O)[O-])c2)cc1	CHO-K1 Ca antag 25.3
CN(C(=O)CCN1C(=O)S/C(=C\c2ccccc2)C1=O)C1CCS(=O)(=O)C1 (centres undefined)	none
Cc1cc([N+](=O)[O-])nn1CCCC(=O)Nc1c(C)n(C)n(-c2ccccc2)c1=O	CHRM1 antagonist 30.6
CCC(CC)C(=O)OCC(=O)C1(O)CCC2C3CCC4=CC(=O)CCC4(C)C3C(O)CC21C (centres undefined)	CHRM1 antagonist 68
COc1ccc(CNCCc2ccc(Cl)cc2)cc1OCc1ccccc1	none
CC(=O)Nc1cc(NC(C)=O)cc(C(=O)NCC2(N3CCOCC3)CCCCC2)c1	none
O=C(c1ccccc1)c1ccc2ccccc2c1	none
CCOc1cccc(OCCOCCN(C)C)c1	none
O=C(Nc1ccc(Cl)cc1)Nc1ccccc1CC[N+](=O)[O-]	CHO-K1 Ca antag 24
COc1ccc(Cl)cc1NC(=O)CCc1nnc2ccc(N3CCN(C)CC3)nn12	none
Cc1ccc(C(=O)O)cc1S(=O)(=O)Nc1ccccc1C(=O)NC1CC1	none
O=C(O)c1ccc(Br)cn1	none
COc1ccc(N(C)C(=O)C2CCN(S(=O)(=O)c3cccc4nonc34)CC2)cc1	none
COc1ccc(C)cc1NC(=O)c1cc(S(=O)(=O)N2CCOCC2)cn1C	none
CCOC(=O)[C@@H]1[C@H]2COc3ccccc3[C@@H]2N2C(=O)N(c3ccc(C)cc3)C(=O)[C@]12C	none
O=S(=O)(Nc1ccc(Cc2ccncc2)cc1)c1ccc(Cl)c(Cl)c1	CHRM1 antagonist 51.8
Cc1cc(-c2nnc(-c3cccc(Cl)c3)o2)no1	CHO-K1 Ca ag 18
OC(CC#CCN1CCCC1)(c1ccccc1)c1ccccc1	CHRM1 antagonist 100
COc1ccc(CCNC(=O)c2ccc(CN3CCC(Cc4ccccc4)CC3)cc2)cc1	none
COc1ccc(S(=O)(=O)Nc2ccc(Cc3ccncc3)cc2)cc1OC	none
CCCN1C(=O)/C(=C/c2ccc(N3CCCC3)c(C)c2)NC1=S	CHRM1 antagonist 58.7, M1 ag 46.9, CHO-K1 Ca antag 59.6, CHO-K1 Ca ag 54.0
COc1ccccc1CCNC(=O)C(=O)NCC1OCCCN1S(=O)(=O)c1ccc(F)cc1C (centres undefined)	none
COc1cccc(-c2nc(-c3ccccc3)c3ccc(Cl)cc3n2)c1	none (no result: CHRM1 PAM, CHRM1 antagonist, M1 ag)
O=C(COC(=O)c1c2c(nc3ccccc13)CCCC2)Nc1ccc2c(c1)OCO2	CHRM1 antagonist 32.2
COc1ccccc1-c1cc(NC=O)c2ncc(-c3cccc(C(F)(F)F)c3)n2c1	CHRM1 PAM 31
CCCCCCCCCCCCCCCCn1cc[n+](C)c1	CHRM1 antagonist 41.9
C[C@@H]1OC(C2CCCCC2)N(C)[C@H]2C[C@H]3c4[nH]c5ccccc5c4CCN3C[C@@H]12 (some centres undefined)	CHO-K1 Ca antag 24
COc1ccc(NC(=O)CN2CCC(C(=O)c3ccc(F)cc3)CC2)c(OC)c1	CHO-K1 Ca ag 36.8
O=S(=O)(c1ccccc1C(F)(F)F)N1CCN(c2ncnc3sccc23)CC1	CHRM1 antagonist 29, CHO-K1 Ca ag 17
Cc1ccc(F)c(S(=O)(=O)NC(=O)C2(C)CCN2C(=O)CC2CCCCC2)c1 (centres undefined)	none
COc1ccccc1NC(=O)CN1CCCCCC1	none
